# From the supplement of paper PMC6555819
# Legend:
# Test in all cases: PBM binding z-score (relative to random genomic background probes); higher = stronger binding; sequences stand for … in GC…GCGATTGACAGCGTAGAATGAAGG
# [1] = system: RARb homodimer (NR concentration 270 nM)
# Procedure, shortened: (§1)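 Antibodies against each partner of ligand-free nuclear receptor dimers (one per run) detected binding on custom Agilent 4×180K protein-binding microarrays after 1 h incubation. The double-stranded probes had 34-nt variable regions carrying direct-repeat seeds, single-nucleotide variants, half-site ablations and random human genomic background sequences. Binding z-scores, from regression-normalized fluorescence, use the random background probes as reference.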
# [2] = system: RARg:RXRa (NR concentration 270 nM, RXRa partner concentration 90 nM)
# Procedure, shortened: as §1
# [3] = system: RARg homodimer (NR concentration 270 nM)
# Procedure, shortened: as §1
# [4] = system: RXRa DBDmut IVT, anti-RXR (DBD mutation: RXRa K156A/R161A, NR concentration 90 nM)
# Procedure, shortened: as §1
# [5] = system: RXRa homodimer (NR concentration 180 nM)
# Procedure, shortened: as §1
# [6] = system: THRa:RXRa (NR concentration 90 nM, RXRa partner concentration 90 nM)
# Procedure, shortened: as §1
# [7] = system: THRa homodimer (NR concentration 90 nM)
# Procedure, shortened: as §1
# [8] = system: VDR homodimer (NR concentration 270 nM)
# Procedure, shortened: as §1
Sequence,PBM binding z-score [1],PBM binding z-score [2],PBM binding z-score [3],PBM binding z-score [4],PBM binding z-score [5],PBM binding z-score [6],PBM binding z-score [7],PBM binding z-score [8]
CCGAGTAGGTTATGGGGCATGCAGGCAACGGTGA,1.15,0.72,0.548,-0.675,0.867,0.102,-0.321,-0.0729
GCGACTGGGGTATCAGCAGGTTACCATAACTTAA,0.852,0.223,-0.199,-0.351,0.229,1.82,-0.0503,-0.333
CCAAACAGGTGAAAGGTAACTCAGTCTGGTACGC,0.802,1.11,0.696,0.223,1.99,0.954,0.0389,0.206
GCATATAGGTGATACAAGGTGAAAGTCCGATTGT,0.997,0.873,0.702,0.341,0.856,4.24,0.943,0.0464
CTTCGGAGGACAGAAGGTCAGAGCTGTCCGCTTT,3.32,3.58,3.53,-0.00556,2.14,2.31,-0.137,-0.0466
TCATATAGGTAAACAGGTGAAGGTCCGTAAGTTA,0.91,0.737,0.389,1.36,0.85,0.707,0.377,0.32
ATCGCAAGGTCGAAGGTGAGTATACCCACCCGAA,1.17,2.67,2.23,0.978,2.93,2.12,-0.0109,0.489
CCTGCTAGGTCATGGTGAGCTAATCTACAGTATG,2.8,3.83,4.17,1.72,2.52,2.82,0.878,-0.0752
ATCTCTAGGTAAGACTCAGGTCAGTGAAGAACGC,2.52,1.49,1.35,0.359,0.773,2.67,2.37,0.803
ACTTATGGGTCAACGAGGTTATAGCACGCGTATA,3.67,5.04,5.1,1.92,5.18,3.79,1.03,2.82
GCATACAGGTGAAACGCAGGTAACTCAGGGTGGC,0.299,1.03,0.276,-0.217,0.854,1.42,-0.151,-0.463
TCGAGTAGGTTAGTCGGGGCATACAGCCAACATA,0.452,0.28,0.255,0.235,0.45,1.02,-0.188,-0.0779
CCAGACAGGTGAAAGGTAACGCAGTCTGGTACGC,1.03,1.46,0.723,-0.16,2.42,1.08,-0.07,-0.146
CCTCCTGGGCCACGAAAGGTCATTGATTCAGTGA,4.56,4.7,4.3,0.0691,4.89,3.84,0.846,2.04
GCTTACGGGTCATAGGTTATAGCATGAATAGAAT,2.49,4.99,3.83,2.34,6.22,2.9,0.18,0.952
TGTAGCAGGCCAGAGGGTCACTCAAGAGGTACGG,2.85,2.8,2.7,-1.32,2.64,1.59,-0.464,0.427
CCTACTGGGCCAAAAACGTCATTGATGCCGATAA,-0.34,-0.089,-0.172,-0.196,0.029,-0.371,-0.47,-0.735
CCAGACAGGTGAAAGGGAACTCAGTCTGGTACGC,0.101,0.15,0.299,-0.242,0.59,0.0918,-0.374,0.0555
ACTAGCAGGCCAAGGGTCACTAAAGATTAGTCCG,3.83,4.08,3.84,0.469,4.13,2.31,0.0838,1.07

Sequence,PBM binding z-score [1],PBM binding z-score [2],PBM binding z-score [3],PBM binding z-score [4],PBM binding z-score [5],PBM binding z-score [6],PBM binding z-score [7],PBM binding z-score [8]
CGACAAAGTTCAACTAAGGTAACGTAAAGCACGC,4.21,5.63,6.69,4.18,4.41,5.06,1.57,3.79
ACAAACAGGTGATGAAGGTAACTCAGGCTATCAT,0.731,0.443,0.626,0.298,0.602,1.19,0.203,0.203
CGTCCAAGGTCAATGCTAGGTCAGAGAAAGCATT,5.02,7.59,7.07,3.6,6.03,4.58,3,2.77
AATACAGGGTCATCGTAGGCCAGAGTCCGCACAG,3.75,5.73,5.28,3.35,6.62,4.68,1.62,3.38
GCAGACAGGTGAAACGCAGGTGACTCAGGGTGGC,0.561,1.85,0.482,-0.723,0.927,1.56,-0.166,-0.391
AGAATGAGGTTATTATGATCAGGGAATTGCGGTC,0.795,1.07,0.882,2.21,1.7,2.21,1.08,1.41
GCTAGCCGGCCATTTGGGTCACTCAATGACGGGC,1.75,0.912,1.1,-0.739,0.725,1.62,0.719,0.157
TCTTGTAGATCAACAGGAGGTTAAGAACGATCGA,0.615,0.992,0.377,0.686,0.967,0.923,-0.518,-0.0634
CCAGACAGGTGCGAAGGTAACTCAGCCTCGATTA,-0.418,-0.29,-0.243,0.384,-0.121,-0.305,-0.159,-0.453
ATCGAAAGGTCGAAGGTGAGTTTACCCACCCGAA,2.62,4.3,3.49,1.41,5.2,2.45,0.143,3.11
CGAACTAGGTCATTGACACGACAGTGAATAGTAA,2.5,3.57,4.22,2.37,2.52,2.53,0.751,1.15
ACTAGCAGGCCAAGTTTGGGTCACTGAAACAAAG,2.33,2.54,2.01,-0.119,0.982,2.71,1.29,0.416
TCGAGTAGGTTAGGGTCATTCAGAATGGCGTCGA,3.05,3.8,2.8,2.11,4.66,3.83,2.62,3.97
CCATACAGGTGAAAGGTAACTCAGTCTGGTACGC,0.92,1.41,0.917,0.261,2.32,1.08,0.069,-0.101
ACTAGCAGGCCAAGTTTGGGTCACTCAGACAAAG,2.13,2.11,1.41,0.0571,0.7,2.33,0.94,0.117
CAAACTAGCTCACGAAAGGTCAAAGTCGAATGAC,4.81,5.46,5.04,1.31,6.26,3.62,0.952,2.53
AGTCAAAGTTCACTAGGTGACGTAAGATTCAGCT,4,5.11,5.68,4.42,3.96,2.33,0.0713,3.73
GCTGCTAGGTCAACTGATGGTCAGCGAAAGCTCG,3.66,5.35,5.22,1.57,3.2,2.98,0.857,0.0996
CCTCGGAGGACAGAAGGTAAGAGCTGTCCGCTTT,-0.457,-0.117,0.0766,-0.382,-0.845,-0.0375,-0.566,-0.677

Sequence,PBM binding z-score [1],PBM binding z-score [2],PBM binding z-score [3],PBM binding z-score [4],PBM binding z-score [5],PBM binding z-score [6],PBM binding z-score [7],PBM binding z-score [8]
TCTTGTTGATCAGCAGGTTAAGAAAGCTGGCCAA,0.158,-0.129,-0.598,0.635,0.257,0.181,-0.779,-0.748
AATCCAGGGTCATCGTAGGCCAGAGTACGCACAG,3.82,5.9,5.22,3.32,6.77,4.55,1.86,4.06
ACAGACAGGTGAGTGAAGGTAACTCCGCTGGACG,0.202,0.0663,0.259,-0.475,0.41,1.29,-0.349,-0.537
CGTCCAAGGTCAAAGATCAGTGAAGAGATGACGG,3.86,6.12,6.48,3.73,6.79,3.85,1.87,2.6
GCTTGTAGATCAAGGTTGAGAAAGACTAAGCTAA,-0.753,-0.343,-0.385,0.0122,-0.32,-0.135,-0.906,-0.235
CAAACTACGTCACAGAGGTCAAAGTCCGTGCGTA,4.71,5.46,4.64,1.87,6.27,3.7,1.47,4.03
CCGACTGGGGCATGAGGTTACCATAAGCCAGCCC,1.43,1.29,0.922,-0.569,1.25,1.89,0.853,-0.0736
CCTCGGAGGACAACAGGAGGTCAGAGATGCCAGA,3.66,3.42,3.31,0.124,1.95,2.83,1.02,1.41
ATATGTAGGTTAGCTGGGGTCATTCTGACTAGGC,3.66,3.88,2.79,2.08,5.12,5.12,3.04,5.3
GCTCGGCGGACAAGGTCAGAGCTTTGTCCGTAGA,2.47,2.59,2.54,-0.314,2.11,2.25,0.553,0.0541
CAGCCCAGGTCAGGGCCAGTATAGGAGGAACGTT,2.54,3.15,3.67,-0.41,2.25,2.73,1.48,0.168
CGAACTAGTTCAGAACAGGACAGTGAAGGATGAT,0.329,0.335,0.706,1.18,0.233,1.8,-0.53,0.226
GCTAGTTGGTCAGCAAAAGGTCACACACCGGTCG,5.34,5.94,5.62,-0.0302,6.14,3.41,1.55,1.55
CTGACTGGGGCATAAGGTTACCATAAGCCAGCCC,1.92,1.99,1.46,-0.277,1.4,2.42,1.35,-0.328
CGTCCAATGTCAAGGTCAGTGAAAGAGACTCGAA,3.45,3.38,4.06,1.1,2.22,2.91,2.18,1.57
AGTCAAAGCTCAGGACGAGGTAACGTAAAGCACG,-0.228,0.0301,0.2,-0.664,-0.013,1.86,1.21,-0.138
GCGACTGGGGCAAAGCAGGTAACCATAAGGTTGG,0.207,0.0978,0.448,-0.914,0.117,2.89,-0.129,-0.329
TCATATAGGTAAAAGGTGACAGTCGGTGTGGTAA,1.71,1.48,0.836,1.66,2.28,1.4,0.394,0.0898
